Screens as filed in PubChem BioAssay.
MCF10A rerep – inducers of DNA re-replication in MCF 10A breast cells | AID 624296 | MCF 10A DNA re-replication, Hoechst nuclear intensity, 48 h | Potency, µM (series often up to 46.1 µM), for the others: at the top dose activity, positive = re-replication, usual class: activators | actives 2.9% (n = 350,000); note: % of control where 0% means no effect; nearly all actives have a fitted effect of over 50% in size
SW480 rereplic – induces DNA re-replication in SW480 colon adenocarcinoma cells; SW480 DNA re-replication, Hoechst DNA content imaging, 48 h; AID 624297; Potency, µM (top dose mostly 46.1 µM), for the others: at the highest dose re-replication activation, actives largely listed as activators; actives 1.8% (n = 340,000); note: % of control where 0% means no effect; nearly all actives have a fitted effect of over 55% in size
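Image-based read-out: total Hoechst fluorescence of nuclei (405 nm excitation, 500-530 nm emission), with hits raising the fraction of high-intensity nuclei. SW480 colon cells incubated 48 hr with compounds at 37 C.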
HT1080 IDH1KD tx – kills HT-1080 cells with IDH1 knockdown; Potency, µM (titrated, usually from 46.1 µM), for the others: at the top dose activity, negative = toxicity, usual class: cytotoxic; actives 2% (n = 360,000); HT-1080 IDH1 knockdown viability, ATP luminescence, 48 h;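 note: 0% = DMSO wells and -100% = cell-free medium wells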
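% activity derives from luminescence (CellTiter-Glo), normalised to DMSO and no-cell wells. HT-1080-IDH1KD cells, 750/well, had 48 h compound exposure at 37 °C.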
HT1080-NT tox – kills 2HG-producing HT-1080-NT fibrosarcoma cells; HT-1080-NT fibrosarcoma viability, CellTiter-Glo ATP luminescence, 48 h; Potency, µM (doses to about 46.1 µM), inactives show top-dose activity, negative = less viability, usual class: cytotoxic; actives 1.6% (n = 360,000); AID 686970;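 note: NT is the 2HG producing partner of a matched IDH1 knockdown line; 0% = DMSO-treated cells and -100% = media-only wells without cells; nearly all actives have a fitted effect of over 55% in size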
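HT-1080-NT; 750 cells/well; 5% FBS RPMI; 48 h compound, 37 degrees C; CellTiter-Glo luminescence; curve fitting and curve-class assignment.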
KB-3-1 tox – kills parental KB-3-1 adenocarcinoma cells; KB-3-1 viability, CellTiter-Glo ATP luminescence, 72 h; Potency, µM (highest dose often 46.1 µM), hits mostly cytotoxic; actives 1.4% (n = 400,000); note: % is set by controls: 0 for no effect and ±100 for the full control effect; nearly all actives have a fitted effect of over 60% in size
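Viability of parental KB-3-1 cells, measured by CellTiter-Glo luminescence, followed a 72 h incubation at 37 °C with pinned compounds in phenol-red-free DMEM containing 10% FBS.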
KB-V1 cytotox – KB-V1 MDR subline cytotoxicity; AID 1347076; Potency, µM (highest dose often 46.1 µM), usual class: cytotoxic; actives 3.4% (n = 400,000); KB-V1 MDR cells viability, CellTiter-Glo, 72 h; note: % is set by controls: 0 for no effect and ±100 for the full control effect; nearly all actives have a fitted effect of over 60% in size
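Following 72 h at 37 degrees C with compound, KB-V1 cell viability was read by CellTiter-Glo luminescence, medium being phenol-red-free DMEM plus 10% FBS; concentration-response parameters came from normalized, curve-fitted qHTS data.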
* hit, by the source's call. An excerpt weighted towards active compounds, which were near 8% of everything screened. Calls come from the whole dose curve; as a rule, active = well fitted curve in the direction sought with a large enough effect; inconclusive = small, poorly fitted or top-dose-only effect, or another doubt; inactive = no such curve, though single readings can be large; an effect the other way counts as inactive or inconclusive. Potency is the fitted concentration of half-maximal effect.

How did Clc1ccc(CN(CCCNc2ncnc(NCCCc3cnc[nH]3)n2)c2ccc(Br)cn2)cc1Cl do in these assays?
KB-3-1 tox: inconclusive; KB-V1 cytotox: inactive

Results for CCOC(=O)c1sc(=S)n(Cc2ccccc2)c1C ?
MCF10A rerep: 0%; SW480 rereplic: -2%; HT1080 IDH1KD tx: -16%; HT1080-NT tox: -5%; KB-3-1 tox: inactive; KB-V1 cytotox: inactive

How did CC[C@]12c3[nH]c4ccc(Cl)cc4c3CCN1C(=O)[C@@H](CC(=O)NCC13CC4CC(CC(C4)C1)C3)C[C@@H]2C(=O)N1CCN(C(=O)C2CC2)CC1 do in these assays?
MCF10A rerep: inconclusive; SW480 rereplic: inconclusive; HT1080 IDH1KD tx: 23µM*; HT1080-NT tox: 16µM*; KB-3-1 tox: inconclusive; KB-V1 cytotox: inactive

What do the screens show for `CCN(CC)c1nc2c(S(=O)(=O)c3ccc(C)cc3)nnn2c2ccsc12`?
KB-3-1 tox: inactive; KB-V1 cytotox: inactive

Results for Fc1ccccc1NC(=S)N/N=C/c1ccccc1Br ?
MCF10A rerep: inconclusive; SW480 rereplic: 18µM*; HT1080 IDH1KD tx: 7.1µM*; HT1080-NT tox: 7.1µM*; KB-3-1 tox: inactive; KB-V1 cytotox: inactive

Results for CCn1ncc(C2=NOC(C(=O)Nc3cnn(C45CC6CC(CC(C6)C4)C5)c3)C2)c1C (centres undefined) ?
MCF10A rerep: -8%; SW480 rereplic: 18%; HT1080 IDH1KD tx: inconclusive; HT1080-NT tox: inconclusive; KB-3-1 tox: inconclusive; KB-V1 cytotox: 3.3µM*

How did COc1ccccc1N1CCN(C(=O)Cn2ncc3ccsc3c2=O)CC1 do in these assays?
KB-3-1 tox: inactive; KB-V1 cytotox: inactive

How did Cc1ccc2nc(-c3ccc(SCC(=O)N4CCc5ccccc54)nc3)[nH]c2c1 do in these assays?
MCF10A rerep: inconclusive; SW480 rereplic: inconclusive; HT1080 IDH1KD tx: 0%; HT1080-NT tox: 3%; KB-3-1 tox: inconclusive; KB-V1 cytotox: 4.1µM*

How did CC(C)(C)C(=O)Nc1ccccc1N1CCN(c2ccc(F)cc2)CC1 do in these assays?
MCF10A rerep: 21µM*; SW480 rereplic: 0%; HT1080 IDH1KD tx: -3%; HT1080-NT tox: -1%; KB-3-1 tox: inactive; KB-V1 cytotox: inconclusive

What do the screens show for `Cc1cccc(Cn2cc(C(=O)c3ccccc3)c(=O)c3cc4c(cc32)OCO4)c1`?
KB-3-1 tox: inactive; KB-V1 cytotox: inactive

How did CCC(CC)C(=O)Nc1cccc(C(=O)N2CCCCCC2)c1 do in these assays?
MCF10A rerep: 21µM*; SW480 rereplic: inconclusive; HT1080 IDH1KD tx: -11%; HT1080-NT tox: 0%; KB-3-1 tox: inactive; KB-V1 cytotox: inconclusive

Results for O=S(=O)(NC1CC1)c1ccc(S(=O)(=O)N2CCCC3(CCCCC3)C2)cc1 ?
MCF10A rerep: 15µM*; SW480 rereplic: inconclusive; HT1080 IDH1KD tx: -5%; HT1080-NT tox: 7%; KB-3-1 tox: inactive; KB-V1 cytotox: inactive

How did CCCN(Cc1nnc(-c2ccccc2Cl)o1)C(=O)COc1ccc(Cl)cc1 do in these assays?
MCF10A rerep: 7%; SW480 rereplic: -2%; HT1080 IDH1KD tx: 2%; HT1080-NT tox: 5%; KB-3-1 tox: inactive; KB-V1 cytotox: 4.1µM*

How did Cc1ccc2cc3c(NC(=O)c4ccco4)nn(CC(C)C)c3nc2c1 do in these assays?
MCF10A rerep: inconclusive; SW480 rereplic: 9.2µM*; HT1080 IDH1KD tx: 1%; HT1080-NT tox: 3%; KB-3-1 tox: inactive; KB-V1 cytotox: inconclusive

What do the screens show for `COC(=O)c1cc(C(=O)OCC(=O)NNC(=O)c2cccs2)cc([N+](=O)[O-])c1`?
MCF10A rerep: -10%; SW480 rereplic: 2.9µM*; HT1080 IDH1KD tx: inconclusive; HT1080-NT tox: -19%; KB-3-1 tox: inactive; KB-V1 cytotox: inactive

What do the screens show for `Cc1nn(C)c(Cl)c1CN1CCCC(C(=O)Nc2ccc(-c3cscn3)cc2)C1` (centres undefined)?
MCF10A rerep: inconclusive; SW480 rereplic: 1%; HT1080 IDH1KD tx: -4%; HT1080-NT tox: -6%

How did CC(=O)c1cccc(NC(=O)C2Cc3c(-c4ccccc4Oc4ccccc4)ccnc3O2)c1 (centres undefined) do in these assays?
HT1080 IDH1KD tx: inconclusive; HT1080-NT tox: inconclusive; KB-3-1 tox: inactive; KB-V1 cytotox: inconclusive

What do the screens show for `Cn1cnc(Sc2ncnc3nc[nH]c23)c1[N+](=O)[O-]`?
MCF10A rerep: inconclusive; SW480 rereplic: 13%; HT1080 IDH1KD tx: 18µM*; HT1080-NT tox: inconclusive; KB-3-1 tox: inconclusive; KB-V1 cytotox: inconclusive

What do the screens show for `COc1cccc(NC(=O)C2C3CCC4C(CCC32)C4(Cl)Cl)c1` (centres undefined)?
MCF10A rerep: 4%; SW480 rereplic: -116%; HT1080 IDH1KD tx: -11%; HT1080-NT tox: 3%; KB-3-1 tox: inactive; KB-V1 cytotox: 12µM*

What do the screens show for `COc1cc(NC(=O)c2cc(-c3cccnc3)nc3ccc(Br)cc23)cc(OC)c1`?
MCF10A rerep: 16µM*; SW480 rereplic: -3%; HT1080 IDH1KD tx: 2%; HT1080-NT tox: 3%; KB-3-1 tox: inconclusive; KB-V1 cytotox: inactive

Results for COc1ccccc1OCC(=O)N(Cc1nc(-c2ccccc2)no1)C(C)C ?
MCF10A rerep: 2%; SW480 rereplic: inconclusive; HT1080 IDH1KD tx: -1%; HT1080-NT tox: -6%; KB-3-1 tox: inactive; KB-V1 cytotox: inconclusive

What do the screens show for `O=C(CCn1c(=O)oc2ccccc21)N1CCN(c2ccccc2F)CC1`?
MCF10A rerep: 0%; SW480 rereplic: -5%; HT1080 IDH1KD tx: 6%; HT1080-NT tox: 9%; KB-3-1 tox: inactive; KB-V1 cytotox: 23µM*

What do the screens show for `CCOc1ccc(NC(=O)CN(c2ccc([N+](=O)[O-])cc2)S(=O)(=O)c2ccccc2)cc1`?
MCF10A rerep: 3%; SW480 rereplic: -51%; HT1080 IDH1KD tx: 8.2µM*; HT1080-NT tox: inconclusive; KB-3-1 tox: inactive; KB-V1 cytotox: 7.3µM*

How did Cc1nn(-c2ccccc2)c2c1N(CCCC(=O)NC(C)c1ccccc1)C(=O)CS2 (centres undefined) do in these assays?
KB-3-1 tox: inactive; KB-V1 cytotox: inactive

What do the screens show for `CCN(c1ccccc1)S(=O)(=O)c1ccc(OC)c(NC(=O)CN(C)C)c1`?
MCF10A rerep: inconclusive; SW480 rereplic: 13%; HT1080 IDH1KD tx: -4%; HT1080-NT tox: -8%; KB-3-1 tox: inactive; KB-V1 cytotox: inactive

What do the screens show for `O=C(O)C1CCN(c2ncc(-c3ccc4c(c3)OCCCO4)s2)CC1`?
KB-3-1 tox: inactive; KB-V1 cytotox: inactive

How did CCOc1cc(CNc2ccc3c(c2)OCCO3)cc(Br)c1OCC do in these assays?
MCF10A rerep: 2.6µM*; SW480 rereplic: 5.8µM*; HT1080 IDH1KD tx: 2.3µM*; HT1080-NT tox: 1.8µM*; KB-3-1 tox: 5.2µM*; KB-V1 cytotox: 2.6µM*

Results for COc1ccc(NC(=O)c2cc(C(C)C)on2)cc1OC ?
MCF10A rerep: 21%; SW480 rereplic: -2%; HT1080 IDH1KD tx: -2%; HT1080-NT tox: 13%; KB-3-1 tox: inactive; KB-V1 cytotox: 21µM*

Results for Cc1ccc(S(=O)(=O)N(CC(=O)N/N=C/c2ccco2)c2cc(Cl)cc(Cl)c2)cc1 ?
MCF10A rerep: inconclusive; SW480 rereplic: 20%; HT1080 IDH1KD tx: inconclusive; HT1080-NT tox: inconclusive; KB-3-1 tox: inactive; KB-V1 cytotox: 18µM*

How did CC1=CC(C)(C)NC(=S)N1c1ccc(C)cc1 do in these assays?
MCF10A rerep: -4%; SW480 rereplic: 9%; HT1080 IDH1KD tx: 11µM*; HT1080-NT tox: inconclusive; KB-3-1 tox: inactive; KB-V1 cytotox: inactive
